The record followed here is PubChem BioAssay AID1063 (University of Pittsburgh Molecular Library Screening Center, 2008).

Out of some 200,000 compounds screened, about 18,000 (9%) were called active. No stated cut-off is given here; in the data, active means inhibition above about 50%; inactive means the rest. This excerpt belongs to a sample that is enriched for actives.

This assay can be described thus: Leishmania major promastigote growth inhibition, primary screen (AID 1063).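 Further: promastigotes grown with compound for 44 hours at 28 °C.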 The following applies: Leishmania major promastigotes, resazurin fluorescence viability; at 10 µM; stronger effect = higher value.
In the case of `COc1cc(Cn2c(N)c(C(=O)NCc3ccco3)c3nc4ccccc4nc32)cc(OC)c1OC`, the inhibition was 100% (active).
Under `CSC1=NP(=S)(SC)N(C)c2nc3n(c21)CCC3` (centres undefined) stands 2.74% (inactive); under `CC(C)(C)c1ccc(OC(=O)N2CCCCC2)cc1`, -10.5% (inactive).
Under `CCOC(=O)C1(CCc2ccccc2)CCN(Cc2ccco2)CC1` stands 9% (inactive); under `CC(C)(C)c1ccc(CN2C(=O)CN=C(c3ccccc3)c3ccccc32)cc1`, 97.3% (active).
Under `CNC(=S)N/N=C1\C2CN3CCN(C2)CC1(c1ccccc1)C3` stands -5.87% (inactive); under `O=C(COC(=O)Cc1ccccc1)Nc1ccc(F)cc1`, 0.24% (inactive); under `C[N+]1(C)CCOC(O)(c2ccc(-c3ccc(C4(O)C[N+](C)(C)CCO4)cc3)cc2)C1` (centres undefined), 20.9% (inactive).
On to `Nc1ccc(C(=O)N/N=C2/CN3CCC2CC3)cc1`, for which the inhibition is -7.96% (inactive).
In the case of `Cc1ccc(Cn2nnnc2CN2CCC(n3nnc4ccccc43)CC2)cc1`, the inhibition was 4.28% (inactive).
With `CC(=NCc1ccc2c(c1)OCO2)c1c(O)[nH]c(=O)[nH]c1=O` the figure was -2.64% (inactive); with `CN(C)/C=C(\C=[N+](C)C)c1[nH]ncc1[N+](=O)[O-]`, -3.98% (inactive).
As to `COc1ccc(C(=O)C2CCCN(Cc3ccc(C)s3)C2)cc1OC` (centres undefined), the inhibition was 89.4% (active).
On to `CN1CCN(Cc2ccccc2C(F)(F)F)CC1`, for which the inhibition is 0.79% (inactive).
As for `COC(=O)C(c1ccccc1)N1CCCCCC1` (centres undefined), the inhibition was -3.28% (inactive).
For `COP(=O)(NS(=O)(=O)c1ccccc1)OC`, the inhibition is -6.48% (inactive).
Turning to `Cc1c(C(=O)O)cccc1-n1c(C)cc(/C=C2\C(=O)NC(=O)N(c3ccc4c(c3)OCO4)C2=O)c1C`, the inhibition is 2.09% (inactive).
Under `Cc1cc(C)cc(NC(=S)NC2CC3CCCC(C2)N3Cc2cccs2)c1` (centres undefined) stands 87.3% (active); under `CC(C)Nc1nc(Cl)nc(NC(C)C)n1`, 24.7% (inactive); under `CN(C)CCCN=Cc1c(O)n(Cc2ccco2)c(=O)[nH]c1=O`, -6.14% (inactive).
For `Cn1c(O)c(C=NCCN2CCNCC2)c(=O)n(C)c1=O`, the inhibition is -6.59% (inactive).
Under `O=C1NC(=O)N(c2ccccc2)C(=O)/C1=C/c1ccc([N+](=O)[O-])s1` stands 93.8% (active); under `Cc1cccc2c(CCN)c[nH]c12`, 0.35% (inactive).
For `CCN1CCN(c2ccc([N+](=O)[O-])cc2C#N)CC1`, the inhibition is 3.77% (inactive).
With `CCN(CC)P(=O)(Oc1cccc(C)c1)N(CC)CC` the figure was 22.5% (inactive); with `CC(Cc1cccs1)NCc1ccc(Cl)cc1` (centres undefined), 37.3% (inactive).
Under `c1cc2c(cc1CCNC1CCCCCC1)OCO2` stands 95.2% (active); under `C[N+]12CN3CN(CN(C3)C1)C2`, 93.8% (active).
For `CNP1(NC)=Nc2nn(-c3ccccc3)c(N)c2C(c2ccccc2)=N1`, the inhibition was -6.36% (inactive).
Take `O=C(O)CCn1cc(C=C2C(=O)NC(=S)NC2=O)c(-c2cccc(Br)c2)n1`: the inhibition was -7.24% (inactive).
With `N[C@@H](Cc1c[nH]c2ccccc12)c1nnc(SCc2c(F)cccc2Cl)o1` the figure was -1.59% (inactive); with `O=C(CN1CCCC1=O)NCCc1ccccc1`, -2.62% (inactive).
Turning to `CN1C2C=C(N(C(=O)c3ccc(Cl)cc3)c3ccccc3)CC1CC2` (centres undefined), the inhibition is -6.27% (inactive).
With `Cc1ccsc1C(=O)C1CCCN(Cc2ccc(O)cc2)C1` (centres undefined) the figure was 83.9% (active); with `Cc1ccc(-c2nc3ccccc3c(=O)n2-c2ccc(Br)cn2)cc1`, 3.21% (inactive).
Consider `C=CCn1c(O)c(/C=N/N2CCOCC2)c(=O)[nH]c1=S`, for which the inhibition is -4.94% (inactive).
For `CCOC(=O)C(O)(c1ccc(N)c(OC)c1)C(F)(F)F` (centres undefined), the inhibition is -13.8% (inactive).
As for `CC(=O)N(C1=NCCCS1)c1ccccc1F`, the inhibition was -4.7% (inactive).
Take `O=C(Nc1cccc2ccccc12)N1CCC2(CC1)OCCO2`: the inhibition was 0.77% (inactive).

One may read the inhibition as the drop in the measured response relative to a control, in per cent.
